# Several values for one entry are separate records, joined by “and”; a condition that tells them apart may be missing. Identical values can stand only once. About 83,000 compounds went through this panel and 20% of them were active in at least one assay; those are over-represented in the sample as a whole.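 Cell lines were cultured in 96-well plates, exposed to a single compound concentration, and assessed for percent growth 48 hours later.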 Unmarked numbers belong to inactive results. Activity calls are given as the source filed them.
# System: BT-549 breast
# Assay: NCI-60 one-dose screen, 48 h (100 = growth as untreated, 0 = no growth, -100 = all killed)
# Details: 10 µM
# Description: Growth inhibition of the BT-549 human tumor cell line is measured as a screen for anti-cancer activity. Cells are grown in 96 well plates and exposed to the test compound for 48 hours. Compounds are tested at a single concentration, which is 10^-5 M for most compounds. The reported endpoint is percent growth (GI% or GIPRCNT), where numbers from 0 - 100% represent growth inhibition, and numbers from -100% - 0 represent cell death. For example, a value of 40 represents 60% growth inhibition. A value of 0 means no net growth occurred over the course of the experiment. A value of -40 indicates 40% of cells at the beginning of the experiment died by the end of the experiment. A value of -100 means all cells are dead at the end of the experiment.
# NCI-60 Human Tumor Cell Lines Screen was performed using the standard one-dose NCI protocol, which is described in more detail at https://dtp.cancer.gov/discovery_development/nci-60/default.htm.
# Compounds with GIPRCNT values below 10 were considered active. Activity score was based on GIPRCNT using the following formula: […]
# Score is 0 for GIPRCNT values of 100 or above, 50 for GIPRCNT values of 0, and 100 for GIPRCNT values of -100.
row,SMILES,growth
1,Oc1c(Cl)cc(Cl)c2ccccc12.[Cu+2],106%
2,Cc1ccc(NC(=O)CBr)cc1,139%
3,O=C1C(=O)c2ccccc2-c2ccccc21,-75% (active)
4,CCOP(=O)(OCC)C(O)c1ccccc1Cl (stereo not given),109%
5,COc1cc(/C=C(/C)[N+](=O)[O-])ccc1O,79.5% and 95.1%
6,CC1CCC2(OC1)OC1C(O)C3C4CCC5CC(OC6OC(CO)C(OC7OC(CO)C(O)C(OC8OCC(O)C(O)C8O)C7OC7OC(CO)C(O)C(OC8OC(CO)C(O)C(O)C8O)C7O)C(O)C6O)C(O)CC5(C)C4CCC3(C)C1C2C (stereo not given),-74.8% (active)
7,CC(Cc1ccc2c(c1)OCO2)NN (stereo not given),96.7%
8,S=C=NCCc1ccccc1,-20.2% (active)
9,Oc1ccccc1-c1ccccc1,111% and 96.9%
10,CC(C)(C)OOC(=O)/C=C\C(=O)OOC(C)(C)C,104%
11,COc1ccc2c(ccc3oc([N+](=O)[O-])cc32)c1,-35.1% (active)
12,COc1cc2c(c(OC)c1OC)-c1ccc(O)c(=O)cc1[C@@H](NC(C)=O)CC2,59.9%
13,CC(=O)Nc1c2sscc-2n(C)c1=O,-96.4% (active)
14,CN(C)CC1(N)C(=O)NC(=O)NC1=O,111%
15,C=C1C(=O)O[C@@H]2C[C@@H](C)[C@@H]3C=CC(=O)[C@@]3(C)[C@@H](O)[C@H]12,-85.1% (active)
16,COc1ccccc1/C=C/[N+](=O)[O-],82.4%
17,Cc1cc([N+](=O)[O-])c2ccccc2[n+]1[O-],-36.6% (active) and -19.4% (active)
18,CS(=N)(=O)CCC(N)C(=O)O (stereo not given),99.2%
19,COc1cc(/C=C/[N+](=O)[O-])cc(OC)c1OC,40.6%
20,O=C(CBr)Nc1ccc(Cl)cc1,116%

row,SMILES,growth
1,O=[N+]([O-])c1ccc(Br)c([N+](=O)[O-])c1,104%
2,O=C(O)c1cc(Cc2ccc(O)c(C(=O)O)c2)ccc1O (tested in a mixture with another compound),73.8%
3,CC[C@@H](C)[C@@H]1NC(=O)C(NC(=O)C(CC(C)C)N(C)C(=O)C2CCCN2C(=O)C(C)O)C(C)OC(=O)C(Cc2ccc(OC)cc2)N(C)C(=O)C2CCCN2C(=O)C(CC(C)C)NC(=O)C(C)C(=O)C(C(C)C)OC(=O)C[C@H]1O (stereo not given in full),-74.2% (active)
4,COc1cc([N+](=O)[O-])c2ncccc2c1[N+](=O)[O-],98.2%
5,Cc1cc(C)c(C[N+](C)(C)C)c(C)c1C,7.59% (active)
6,CC(C)C1(NC(=O)C2CC3c4cccc5[nH]cc(c45)CC3N(C)C2)OC2(O)C3CCCN3C(=O)C(Cc3ccccc3)N2C1=O (stereo not given),91.4%
7,COc1ccc(/C=C(\C)[N+](=O)[O-])cc1OC,-29.7% (active)
8,O=[N+]([O-])/C=C\c1ccc2c(c1)OCO2,91.7%
9,COC12c3c(C)cc(O)c4c(=O)occ(c34)C(=O)C1C13COC(=O)c4c(O)cc(C)c(c41)C(=O)C2C3OC(C)=O (stereo not given),96.2%
10,CC/C(=C/c1ccc(OC)cc1)[N+](=O)[O-],-34.5% (active)
11,O=[P+](O)c1ccccc1,104%
12,O=[N+]([O-])c1ccc(N2CCOCC2)c2c1no[n+]2[O-],-41.5% (active)
13,CC(=O)[O][Hg][c]1c(C)c(C)cc(C)c1C,-70.4% (active)
14,O=C1CCC(=O)N1SC(Cl)(Cl)Cl,104%
15,CC12OOC(c3ccccc31)c1c2ccc2ccccc12 (stereo not given),-82.2% (active)
16,O=S(=O)(F)c1ccc(Cl)cc1,112%
17,O=C(CBr)Nc1ccccc1,87%
18,C[CH2][Hg][S]c1ccccc1C(=O)O,-73.4% (active)
19,C/C(=C\c1ccc(Cl)c(Cl)c1)[N+](=O)[O-],76.3% and 103%
20,NC(=O)c1cc([N+](=O)[O-])c(Cl)c([N+](=O)[O-])c1,113%

# Source: PubChem BioAssay (NCI)
